# ALR H2O2 inh – inhibitors of human sulfhydryl oxidase ALR | AID 485317 | purified ALR, DTT oxidation, H2O2 HRP-luminol luminescence | actives 3.8% (n = 290,000) | inhibition, % (concentration not given with the values) | P55789;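 active = mean replicate inhibition above about 79%, with every replicate also reaching it, limit read from the data; inconclusive = only one of the two criteria met; inactive = mean below limit and not every replicate reaching it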
# Target sequence (P55789 whole entry, looked up): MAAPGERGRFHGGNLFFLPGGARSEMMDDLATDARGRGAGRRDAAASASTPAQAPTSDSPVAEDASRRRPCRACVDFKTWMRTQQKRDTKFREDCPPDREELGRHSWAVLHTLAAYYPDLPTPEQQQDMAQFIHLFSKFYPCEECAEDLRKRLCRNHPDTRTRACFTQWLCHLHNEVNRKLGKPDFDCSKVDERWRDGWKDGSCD
# SUMO Mot1 rescue – inhibitors of SUMOylation pathway: yeast Mot1-301 growth rescue | S. cerevisiae Mot1-301 growth rescue, ATP luminescence, 38.5C; percent above DMSO median, 100 means doubled | AID 2716 | actives 1% (n = 320,000) | growth rescue, % at 18.8 µM;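 active = every valid replicate shows activation above 250% relative to neutral control wells; inactive = the rest, any valid replicate at or below 250%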;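 note: OY570 slx delta 5 strain wells were the positive control but not used for scaling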
# PfM18AAP inh – blocks P. falciparum M18 aspartyl aminopeptidase; actives 1.2% (n = 290,000); inhibition, % at 7.35 µM; recombinant PfM18AAP, H-Glu-NHMec fluorogenic cleavage;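 active = inhibition above the campaign mean inhibition over all tested compounds plus 3 SD, cut at about 28% in these data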;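 note: 0% = plate median of test compound wells and 100% = 2 mM ZnCl2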
# HIF act – HIF pathway transcriptional activation. actives 0.32% (n = 300,000). activation, % at 7.5 µM (by protocol). U2OS HRE-luciferase reporter, luminescence; normalized: DMSO 0%, desferrioxamine 100%;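 active = mean activation of at least 10% of the iron chelator positive control signal, with at least half of replicates also reaching 10%; inconclusive = mean and replicate majority disagree about reaching 10%; inactive = mean and most replicates under 10%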
# Numbers without * were called inactive; ? = inconclusive; / = no result shown. This is a sample that favours compounds with a hit; in the whole collection about 5.3% have one here.
SMILES,ALR H2O2 inh,SUMO Mot1 rescue,PfM18AAP inh,HIF act
O=C(c1nc(-c2ccccc2)n(-c2ccccc2)n1)N1CCN(S(=O)(=O)c2ccccc2)CC1,-3,139,-9,-1
Cc1cc(C(=O)NN=C2CCCCC2)c2ccccc2n1,84*,4,-1,/
CCN(CC)c1ccc(CNc2ccc3c(c2)ncn3CC)cc1,98*,7,15,1
O=C(COC(=O)CCCNC(=O)c1ccc(Cl)cc1)Nc1ccc(Br)cc1,-4,-13,-9,0
O=c1nccc(N/N=C/c2ccccc2O)[nH]1,0,-17,29*,2
COc1ccc(C2C(C(=O)NCc3ccco3)c3ccccc3C(=O)N2C)cc1 (centres undefined),1,-2,2,-1
Cc1nc(C)c(-c2csc(Nc3ccc(O)cc3C)n2)s1,99*,71,-4,-1
CCN1CCCc2cc(CN(CCN3CCOCC3)C(=S)Nc3ccccc3OC)ccc21,99*,12,11,0
CCN(CC)c1ccc(C(=O)OCC(=O)Nc2cc(C)on2)cc1,1,-1,/,/
Cc1cccn2c(=O)nc(SCC(=O)N3CCN(c4ccccc4)CC3)nc12,86*,3,/,0
CC1(C(=O)O)COC(c2ccc([N+](=O)[O-])cc2)OC1 (centres undefined),-15,-2,-2,0
COc1ccc(Cl)cc1NC(=O)CN(C)CC(=O)Nc1c(C)n(C)n(-c2ccccc2)c1=O,-3,281*,/,/
Nc1nc(CN2CCN(Cc3ccccc3)CC2)nc(Nc2ccccc2)n1,-1,-8,-1,0
O=C(Nc1ccccc1N1CCCC1)c1ccc(Br)o1,98*,-6,4,0
CC1CCN(c2ccc(/C=N/n3nnnc3N)cc2[N+](=O)[O-])CC1,-1,82,-10,1
Cc1ccc(/C=C2\SC(=S)N(C3CCS(=O)(=O)C3)C2=O)cc1 (centres undefined),2,-7,-3,0
CC1Cc2nc(SCC(=O)Nc3nc4ccccc4s3)n(C)c(=O)c2S1 (centres undefined),99*,7,-8,0
CCN(CC)CCCNC(=O)C1c2ccccc2C(=O)N(C)C1c1ccc(OC)cc1 (centres undefined),-2,7,-5,795*
C[C@@H]1CC[C@]2(O[C@H](CCO)C[C@H](O)[C@H]2O)O1,/,-26,/,0
CCC(CO)[n+]1c(C)cc(/C=C2\Sc3ccccc3N2Cc2ccccc2)cc1C (centres undefined),98*,-17,27,/
CN(c1ccccc1)c1ccc(/C=N/N2CCOCC2)cc1,99*,75,3,1
COc1cccc(-n2c(C)cc(/C=C3/C(=N)N4C(=NC3=O)SN=C4S(C)(=O)=O)c2C)c1,97*,9,2,0
CN(C)c1ccc(Nc2nc(N)c3ccccc3n2)cc1,99*,-67,-34,-1
COC(=O)c1c(NC(=O)C(=O)NCC2CCCO2)sc2c1CC(C)(C)OC2 (centres undefined),21,-7,5,0
Cc1ccc(Cn2ncc(Cl)c(Cl)c2=O)cc1,15,-6,-7,0
SMILES,ALR H2O2 inh,SUMO Mot1 rescue,PfM18AAP inh,HIF act
COc1ccc(NC2CCCN(C(=O)c3cccnc3)C2)cc1 (centres undefined),97*,46,3,0
CC(/C=C/c1ccco1)=N\NC(=O)CNc1cccc(C)c1,17,35,-4,-1
CCN(CC)CCn1c(SCC(=O)NCc2ccccc2)nc2c(sc3ccccc32)c1=O,97*,5,8,0
O=C(NCCc1ccc(Cl)cc1)c1ccc(=O)[nH]c1,-3,-8,-7,0
N#CCCn1c(SCC(=O)Nc2ccc(N3CCOCC3)cc2)nc2ccccc21,99*,-5,4,0
Cc1ccccc1C(=O)NCCCn1ccnc1,-2,4,-2,0
Cc1c(C(=O)N(C)C)c2cc(Cl)ccc2n1O,98*,1,10,0
COc1cccc(C(=O)NC2CCN(CC(=O)Nc3ccccc3Cl)CC2)c1,-4,9,1,-1
CC1CCC(NC(=O)Nc2cccs2)CC1 (centres undefined),98*,-16,15,2
Cc1cccc(-c2nn(-c3ccccc3)cc2C(=O)N(C)CC(=O)Nc2ccc(N3CCOCC3)cc2)c1,-3,24,/,1
Cc1ccc(S(=O)(=O)NCc2cccnc2)cc1,-8,4,-6,-1

# Screening data: PubChem, several laboratories
